This is part of a sample that, as a whole, favours compounds with a hit. Of some 79,000 tested, about 15% had one in any assay. Active and inactive are the calls of the source. Rule as the data show it: active = growth inhibition above about 70%; inactive = the rest.
Tests used:
[1] = NCI Yeast Anticancer Drug Screen. Data for the wt1 strain (AID 149);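 also: 0% = growth of vehicle-treated wt1 cultures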; conditions: S. cerevisiae wt1 strain (SPY 50644) growth inhibition, hits give high values
In short: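 Readout: yeast growth inhibition, normalised to vehicle controls, in the wt1 strain exposed to test compounds.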

[2] = NCI Yeast Anticancer Drug Screen. Data for the rad50EPP+ strain (AID 151);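 also: 0% = growth of vehicle-treated control cultures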; conditions: S. cerevisiae rad50 mutant strain, hits give high values
In short: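 Yeast strain carrying rad50 alteration (rad50EPP+) exposed to compounds; growth inhibition measured relative to vehicle-treated controls.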

[3] = NCI Yeast Anticancer Drug Screen. Data for the mgt1 strain (AID 153); conditions: S. cerevisiae mgt1 mutant growth inhibition, hits give high values
In short: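 Yeast mgt1 strain (DNA repair/cell-cycle alteration panel) exposed to compounds; growth inhibition measured relative to vehicle-treated controls.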

[4] = NCI Yeast Anticancer Drug Screen. Data for the rad50 strain (AID 155);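 also: 0% = growth of vehicle-only cultures of the same strain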; conditions: S. cerevisiae rad50 strain growth inhibition, hits give high values
In short: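 Compounds were tested on a yeast strain with an engineered DNA damage repair alteration; the reported value is growth inhibition normalised to vehicle treatment.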

[5] = NCI Yeast Anticancer Drug Screen. Data for the mec2-1 strain (AID 157); conditions: S. cerevisiae mec2-1 strain, hits give high values
In short: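 mec2-1 yeast strain, carrying an alteration in DNA damage repair or cell cycle control, was exposed to compounds; growth inhibition was measured relative to vehicle-treated controls.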

[6] = NCI Yeast Anticancer Drug Screen. Data for the sgs1 mgt1 strain (AID 161);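 also: 0% = growth of cultures given vehicle only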; conditions: S. cerevisiae sgs1 mgt1 strain, hits give high values
In short: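 Compounds are added to genetically altered yeast, and growth is compared with cultures given vehicle alone to give percent inhibition.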

[7] = NCI Yeast Anticancer Drug Screen. Data for the CLN2oe strain (AID 163);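 also: 0% = growth of vehicle-only control cultures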; conditions: S. cerevisiae CLN2oe strain, hits give high values
In short: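 Yeast cells carrying a defined cell-cycle control alteration were exposed to test compounds. Growth inhibition was scored against vehicle-treated control cultures.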

[8] = NCI Yeast Anticancer Drug Screen. Data for the cln2 rad14 strain (AID 165);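 also: 0% = growth equal to vehicle treated cultures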; conditions: S. cerevisiae cln2 rad14 strain, hits give high values
In short: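 Yeast carrying cln2 and rad14 alterations (cell cycle control and DNA damage repair) were exposed to compounds. Growth inhibition was measured against vehicle-treated controls.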

[9] = NCI Yeast Anticancer Drug Screen. Data for the bub3 strain (AID 167); conditions: S. cerevisiae bub3 mutant strain, hits give high values
In short: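 Growth of a checkpoint-deficient yeast mutant is measured after compound exposure. Values represent inhibition relative to vehicle.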

[10] = NCI Yeast Anticancer Drug Screen. Data for the wt2 strain (AID 169);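 also: 0% = growth of vehicle-treated yeast cultures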; conditions: S. cerevisiae wt2 strain growth inhibition, hits give high values
In short: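 Yeast cells were exposed to test compounds, and growth inhibition was measured relative to vehicle-treated controls.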

[11] = NCI Yeast Anticancer Drug Screen. Data for the mlh1 strain (AID 171);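 also: 0% = growth of vehicle-treated control cultures of the same strain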; conditions: S. cerevisiae mlh1 strain growth inhibition, hits give high values
In short: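 Yeast carrying a defined genetic alteration in DNA damage repair or cell cycle control were exposed to test compounds. Growth inhibition was measured relative to vehicle-treated controls.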

[12] = NCI Yeast Anticancer Drug Screen. Data for the sgs1 strain (AID 173);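 also: 0% = growth of vehicle-only control cultures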; conditions: S. cerevisiae sgs1 mutant, hits give high values
In short: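 Yeast mutant strains carrying defined defects in DNA damage repair or cell cycle control were exposed to test compounds. Growth inhibition was scored against vehicle-treated controls.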

[13] = NCI Yeast Anticancer Drug Screen. Data for the mlh1 rad18 strain (AID 175); conditions: S. cerevisiae mlh1 rad18 strain growth inhibition, hits give high values
In short: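 Growth inhibition of the yeast strain was measured after compound exposure and expressed relative to vehicle-treated controls. The strain carries defined defects in DNA damage repair.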

[14] = NCI Yeast Anticancer Drug Screen. Data for the rad18 strain (AID 177); conditions: S. cerevisiae rad18 mutant growth inhibition, hits give high values
In short: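 Yeast carrying a defined DNA damage repair alteration were exposed to compounds. Growth inhibition was expressed relative to vehicle-treated controls.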

[15] = at 5.0 µM (retest, dose inferred, filed as 0.5)
[16] = at 50.0 µM (retest, dose inferred, filed as 5.0)

Measured: growth inhibition

COc1ccc(/C=C2\S/C(=N/Nc3nc(-c4ccccc4)cs3)NC2=O)cc1OC
active: [1]; at 3.7 µM 90% | [1]; at 11.0 µM 97% | [1]; at 33.0 µM 96% | [1]; at 100.0 µM 95% | [2]; at 11.0 µM 93% | [2]; at 33.0 µM 97% | [2]; at 100.0 µM 97% | [3]; at 1.2 µM 92% | [3]; at 3.7 µM 97% | [3]; at 11.0 µM 98% | [3]; at 33.0 µM 97% | [3]; at 100.0 µM 93% | [4]; at 3.7 µM 87% | [4]; at 11.0 µM 96% | [4]; at 33.0 µM 97% | [4]; [16] 93% | [4]; at 50.0 µM 95.2% | [4]; at 100.0 µM 93% | [5]; at 1.2 µM 82% | [5]; at 3.7 µM 88% | [5]; at 11.0 µM 96% | [5]; at 33.0 µM 97% | [5]; [16] 87% | [5]; at 50.0 µM 95.5% | [5]; at 100.0 µM 94% | [6]; [16] 90% | [6]; at 50.0 µM 95.7% | [7]; at 3.7 µM 79% | [7]; at 11.0 µM 96% | [7]; at 33.0 µM 98% | [7]; at 100.0 µM 97% | [8]; [16] 95% | [8]; at 50.0 µM 91% | [9]; at 1.2 µM 82% | [9]; at 3.7 µM 93% | [9]; [15] 94% | [9]; at 11.0 µM 97% | [9]; at 33.0 µM 97% | [9]; [16] 98% | [9]; at 50.0 µM 98.3% | [9]; at 100.0 µM 97% | [10]; at 3.7 µM 79% | [10]; at 11.0 µM 97% | [10]; at 33.0 µM 95% | [10]; at 100.0 µM 96% | [11]; at 3.7 µM 75% | [11]; at 11.0 µM 96% | [11]; at 33.0 µM 94% | [11]; at 100.0 µM 88% | [12]; at 3.7 µM 73% | [12]; at 11.0 µM 88% | [12]; at 33.0 µM 95% | [12]; at 100.0 µM 92% | [13]; [16] 97% | [13]; at 50.0 µM 98.5% | [14]; at 3.7 µM 83% | [14]; at 11.0 µM 97% | [14]; at 33.0 µM 96% | [14]; at 100.0 µM 90%
inactive: [1]; at 1.2 µM 50% | [2]; at 1.2 µM 29% | [2]; at 3.7 µM 63% | [4]; at 1.2 µM 59% | [4]; [15] -4% | [5]; [15] -8% | [6]; [15] -4% | [7]; at 1.2 µM 44% | [8]; [15] 11% | [10]; at 1.2 µM 22% | [11]; at 1.2 µM 13% | [12]; at 1.2 µM 32% | [13]; [15] 12% | [14]; at 1.2 µM 35%

Source: PubChem BioAssay (NCI)
